# The list is not random: actives were taken first. Their share in the collection is about 3.4%.
# sPLA2-III inh: Inhibits HGIII-sPLA2 liposome hydrolysis, primary screen | Q9NZ20 | QFRET BODIPY PC-A2 liposome hydrolysis, fluorescence | inhibition, % at 12.2 µM | actives 0.56% (n = 370,000) | AID 743126;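 active means inhibition above mean plus 3 SD of compounds lying within the high and low control bounds, cut at about 19% in these data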
# ADAM17 inh: inhibitors of human ADAM17 | recombinant ADAM17, EDANS/DABCYL FRET peptide cleavage | inhibition, % at 6.95 µM | actives 0.83% (n = 370,000);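 active means inhibition above the mean of compounds lying between control limits plus 3 SD, set per campaign, cut at about 8.5% in these data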
# KLK7 zymogen act: proKLK7 (human) activation, primary screen; purified proKLK7, EDANS-DABCYL substrate fluorescence; 100% is mature enzyme control, 0% vehicle; activation, % at 7 µM; actives 0.9% (n = 370,000);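 active means activation above the mean of all tested compounds plus 3 SD, computed per campaign excluding outliers beyond control limits, cut at about 13% in these data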
# ADAM10 inh: inhibitors of human ADAM10 | O14672 | recombinant ADAM10, EDANS/DABCYL FRET peptide cleavage, 3 h | inhibition, % at 7 µM | actives 0.62% (n = 370,000);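 active means inhibition above a per-campaign cutoff equal to the mean of compounds falling between control-based bounds plus 3 SD, cut at about 20% in these data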
# CendR NRP1 mod: modulators of CendR peptide binding to human neuropilin-1 | O14786 | FAM-RPARPAR peptide binding to NRP-1, fluorescence polarization | inhibition, % at 25 µM | actives 0.85% (n = 360,000) | AID 602438;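 active means inhibition or corrected inhibition above about 18%, plus a signal ratio from 0.5 to 1.5, limit read from the data, passing the limit was not always enough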
# Target sequence (O14786 whole entry, looked up): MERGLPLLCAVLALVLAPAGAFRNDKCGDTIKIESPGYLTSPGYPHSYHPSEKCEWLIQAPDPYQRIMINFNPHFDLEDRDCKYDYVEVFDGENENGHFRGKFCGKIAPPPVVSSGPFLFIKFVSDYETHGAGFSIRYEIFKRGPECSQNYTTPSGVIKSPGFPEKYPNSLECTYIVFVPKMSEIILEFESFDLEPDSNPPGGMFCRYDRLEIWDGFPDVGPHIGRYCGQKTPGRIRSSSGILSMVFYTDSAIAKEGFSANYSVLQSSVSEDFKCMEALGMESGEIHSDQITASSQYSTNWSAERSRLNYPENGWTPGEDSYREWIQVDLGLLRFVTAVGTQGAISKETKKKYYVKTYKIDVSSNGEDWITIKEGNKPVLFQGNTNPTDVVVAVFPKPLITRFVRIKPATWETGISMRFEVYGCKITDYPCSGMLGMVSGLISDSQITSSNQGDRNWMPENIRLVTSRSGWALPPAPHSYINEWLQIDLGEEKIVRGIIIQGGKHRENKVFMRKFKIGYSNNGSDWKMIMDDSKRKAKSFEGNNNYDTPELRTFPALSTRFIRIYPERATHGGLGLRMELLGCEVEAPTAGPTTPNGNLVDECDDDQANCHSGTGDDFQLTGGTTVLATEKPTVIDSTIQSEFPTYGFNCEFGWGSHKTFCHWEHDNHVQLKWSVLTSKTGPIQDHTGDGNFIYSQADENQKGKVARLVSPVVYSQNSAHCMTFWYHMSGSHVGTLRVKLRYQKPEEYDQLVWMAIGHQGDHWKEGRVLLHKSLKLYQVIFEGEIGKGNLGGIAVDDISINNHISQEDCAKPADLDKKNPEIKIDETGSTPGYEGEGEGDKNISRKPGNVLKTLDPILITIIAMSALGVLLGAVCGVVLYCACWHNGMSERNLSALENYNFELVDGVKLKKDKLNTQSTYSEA
# proKLK7 act conf: confirmation of human kallikrein-7 zymogen activators. shares compounds with KLK7 zymogen act. purified proKLK7, EDANS-DABCYL substrate fluorescence; scaled: vehicle 0, mature enzyme 100. activation, % at 7 µM. actives 68% (n = 3,200);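 active means activation, as change over the incubation, above the mean of all tested compounds plus 3 SD, cut at about 13% in these data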
# EDANS-DABCYL int: counter-screen for kallikrein-7 activators: EDANS-DABCYL optical interference; AID 686952; EDANS-DABCYL substrate fluorescence interference, no enzyme, 4 h; solvent 0%, active enzyme control 100%; activation, % at 7 µM; actives 80% (n = 3,200); shares compounds with KLK7 zymogen act;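 active means activation above the all-compound mean plus 3 SD, ignoring values outside control-based bounds, cut at about 4.8% in these data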;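 further: value is the 4 h activation minus the activation read at time zero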
# A number is an active result; - = inactive; . = no result given.
SMILES,sPLA2-III inh,ADAM17 inh,KLK7 zymogen act,ADAM10 inh,CendR NRP1 mod,proKLK7 act conf,EDANS-DABCYL int
COC(=O)[C@]12C[C@H](CC(=O)NCC34CC5CC(CC(C5)C3)C4)C(=O)N(CCC3=CCCCC3)C1=C[C@H](C(C)C)O[C@@H]2C1CC1,-,-,-,-,.,.,.
Cc1cc(OC(C)C(=O)NCc2ccccn2)c2c(C)cc(=O)oc2c1 (stereo not given),-,-,14,-,-,-,12
CCCCCCCCN1CCS(=O)(=O)N(Cc2ccc(C(F)(F)F)cc2)C(C(=O)OC)C1 (stereo not given),-,-,-,-,.,.,.
CCc1cc2c3c(c(=O)oc2cc1O)CCCC3,-,-,54,-,-,62,66
Nc1nn2cc(-c3ccccc3)nc2c2ccccc12,-,-,66,-,-,55,53
COc1ccccc1C(=O)CSc1nnc(-c2ccncc2)n1-c1ccc(Cl)cc1,-,-,-,-,.,.,.
CCCN1C(=O)c2[nH]nc(-c3ccccc3)c2C1c1ccc(F)cc1 (stereo not given),-,-,-,-,.,.,.
COc1ccc2cc3cc(C(=O)NCc4ccccn4)oc3nc2c1,-,-,42.1,-,-,-,-
CC(=O)Nc1cc(-c2ccccc2N(C)C)cn2c(-c3ccc(S(C)(=O)=O)cc3)cnc12,-,-,13,-,-,-,11
O=C1CC(c2ccc(O)c(O)c2)Oc2c1ccc(O)c2O (stereo not given),-,-,16.3,-,-,-,7.7
Cc1ccc(S(=O)(=O)NCC(=O)N(c2ccccc2)C(C(=O)NCc2ccccc2)c2ccco2)cc1 (stereo not given),-,-,-,-,28.8,.,.
COc1ccccc1Oc1c(C)oc2c(CN3CCN(CCO)CC3)c(O)ccc2c1=O,-,-,115.8,-,.,66.4,70.0
CCc1c(C)nc(SCC(=O)N2CCN(c3ccccc3OC)CC2)[nH]c1=O,-,-,-,-,-,.,.
CC(=O)Nc1ccc(-c2ccnc3c2CC(C)(C(=O)Nc2ccccc2)O3)cc1 (stereo not given),-,-,-,-,-,.,.
Cn1c(SCC(=O)Nc2ccccc2-c2ccccc2)nnc1-c1cnccn1,-,-,-,-,.,.,.
O=C(C1CCN(S(=O)(=O)c2ccc3[nH]c(=O)oc3c2)CC1)N1CCCN(Cc2ccccc2)CC1,-,-,-,-,.,.,.
O=C(CSc1nc2ccccc2c(=O)n1-c1ccc(F)cc1)Nc1ccc(Cl)c(S(=O)(=O)N2CCOCC2)c1,-,-,-,-,-,.,.
C=CCn1c(SCc2cccc(C(F)(F)F)c2)nnc1-c1ccc(OC)cc1,-,-,-,-,.,.,.
CCOC(=O)CCc1c(C)c2ccc3c(c2oc1=O)CN(CCCO)CO3,-,-,52.3,-,-,71.2,75.3
CCCN(CC1CC1)C(=O)c1ccc(CNC(=O)c2cccc(Br)c2)cc1,-,-,-,-,.,.,.
Cc1ccc(-c2cc(C(=O)NN=Cc3ccc(N(C)C)cc3)[nH]n2)cc1C,-,-,-,-,.,.,.
CCOC(=O)N1CCN(C(=O)COC(=O)c2ccccc2NCCO)CC1,-,-,24.9,-,-,27.8,38.1
O=C(NCc1ccc(C(F)(F)F)cc1)O[C@H]1CC[C@@]23CCCN2C(=O)CCC[C@H]3C1,-,-,.,-,.,.,.
CCCn1c(=N)c(C(=O)NC2CCCC2)cc2c(=O)n3cccc(C)c3nc21,-,-,132.9,-,-,-,-
N=C(N)SCc1ccccn1,-,-,-,-,-,.,.

# Assay outcomes as filed in PubChem BioAssay.
